Screening data from PubChem BioAssay.
NS1 function inh: qHTS Assay for Inhibitors of Influenza NS1 Protein Function; Potency, µM (titrated, usually from 46.1 µM), for inactives: at the highest dose activity, positive = more growth; actives 0.4% (n = 270,000); AID 2326, 2010; calls by dose curve; note: potency is the fitted concentration of half-maximal effect; actives are rising curves; nearly all actives have a fitted effect of over 50% in size
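S. cerevisiae expressing influenza A NS1, grown in glucose, washed, then diluted 1:100 into pH 6.0 -URA galactose medium with 23 nl compound. Growth recovery read as OD600; NS1-free strain serves as control.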
Sm TGR inh: qHTS Assay for the Inhibitors of Schistosoma Mansoni Peroxiredoxins | Schistosoma mansoni thioredoxin glutathione reductase (TGR), Q962Y6 | purified TGR, DTNB reduction, TNB absorbance 405 nm | Potency, µM (titrated, usually from 114 µM), without a hit: at the top dose activity change, negative = inhibition, hits mostly inhibitors | actives 3% (n = 360,000) | AID 485364, 2010; note: potency is the fitted concentration of half-maximal effect; % is set by controls: 0 for no effect and ±100 for the full control effect; nearly all actives have a fitted effect of over 60% in size
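TGR 20 nM + NADPH 100 uM (dispensed conc.), cpd preinc 15 min RT; start with NADPH (500 uM addition) then DTNB (15 mM addition). Kinetic TNB absorbance, 405 nm filter. Four-parameter Hill fit across titration.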
Cycloheximide cs: Cycloheximide Counterscreen for Small Molecule Inhibitors of Shiga Toxin; cell reporter, cycloheximide protein synthesis inhibition counterscreen; max response, %; actives 12% (n = 300,000); in the data active = max response mostly above about 13%, no sharp cut-off; inactive = mostly below about 14%; note: read at 38.3 µM for the half of the compounds with a filed dose; 0% is about no effect
Shiga inhibitor: A qHTS for Small Molecule Inhibitors of Shiga Toxin; Vero cells, Shiga toxin protein synthesis inhibition reporter; inhibition, % at 38.7 µM; actives 9.2% (n = 290,000); AID 2315, 2010; in the data active = inhibition mostly above about 28%, no sharp cut-off; inactive = mostly below about 43%; note: 0% is about no effect
Pf growth 48h: Primary qHTS for delayed death inhibitors of the malarial parasite plastid, 48 hour incubation. AID 504832, 2011. P. falciparum luciferase growth in erythrocytes, 48 h. Potency, µM (doses to about 28.7 µM), without a hit: at the highest dose activity change, negative = inhibition, actives largely listed as inhibitors. actives 5.9% (n = 310,000); note: potency is the fitted concentration of half-maximal effect; % is set by controls: 0 for no effect and ±100 for the full control effect
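Firefly luciferase activity from engineered P. falciparum reports growth; inhibitors lower the luminescent signal. Cultures contained 2% hematocrit erythrocytes at 0.1% final parasitemia.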
Pf growth 96h: Primary qHTS for delayed death inhibitors of the malarial parasite plastid, 96 hour incubation | P. falciparum luciferase reporter growth, 96 h | Potency, µM (top dose mostly 28.7 µM), for inactives: at the top dose activity change, negative = inhibition, actives largely listed as inhibitors | actives 6.9% (n = 320,000); note: potency is the fitted concentration of half-maximal effect; % is set by controls: 0 for no effect and ±100 for the full control effect
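Two-generation exposure (96 h) targets delayed-death phenotype. Reporter parasites carrying integrated firefly luciferase, in red cells at 2% hematocrit and 0.05% parasitemia final, kept at 37 C, 5% CO2; luminescence loss indicates inhibition.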
An asterisk follows results filed as active; [ ] = remark or other dose. Compounds with a hit are over-represented: about 21% of the library has one in this group of screens. Unless noted, calls come from the whole dose curve; as a rule, active = well fitted curve in the direction sought with a large enough effect; inconclusive = small, poorly fitted or top-dose-only effect, or another doubt; inactive = no such curve, though single readings can be large; an effect the other way counts as inactive or inconclusive.

`CCCn1c(O)c(N=Nc2ccc3ccccc3n2)c2ccccc21` gave NS1 function inh 7%, Sm TGR inh -5%, Cycloheximide cs 30*, Shiga inhibitor 42*, Pf growth 48h 91% and Pf growth 96h 94%.
Screening Cc1ccc(Nc2c(-c3ccc(N4CCOCC4)cc3)nc3ccc(C)cn23)cc1 returned Sm TGR inh -12%.
`O=C(CCCN1CCC(c2ccccc2)C1)c1ccc2c(c1)OCCO2` (stereo unspecified) gave NS1 function inh -3%, Sm TGR inh -8%, Cycloheximide cs -3, Shiga inhibitor 28 and Pf growth 48h 18%.
`CC(C)(C)c1ccc(OCC(O)CN(CCO)CC(O)Cn2ccc3ccccc32)cc1` (stereo unspecified) gave NS1 function inh -4%, Sm TGR inh -2%, Cycloheximide cs 2, Shiga inhibitor -10, Pf growth 48h 12µM* and Pf growth 96h inconclusive.
Screening Cc1csc(NC(=O)CCN2C(=O)c3ccccc3S2(=O)=O)n1 returned NS1 function inh -10%, Sm TGR inh -13%, Cycloheximide cs 16, Shiga inhibitor 55*, Pf growth 48h 11% and Pf growth 96h 10%.
Cc1ccc2cc3c(N)c4c(C)ccc(C)c4nc3nc2c1 was read as Sm TGR inh 54%, Cycloheximide cs 2, Shiga inhibitor -3, Pf growth 48h inconclusive and Pf growth 96h -2%.
`Fc1ccc(CN2CCN(c3ncnc4scc(-c5ccccc5)c34)CC2)cc1` gave NS1 function inh -8%, Sm TGR inh -9%, Cycloheximide cs -3, Shiga inhibitor -4, Pf growth 48h inconclusive and Pf growth 96h 10µM*.
Screening Cc1ccc(Cl)cc1N1CCN(C(=O)c2sc3nc4n(c(=O)c3c2C)CCC4)CC1 returned Sm TGR inh 6%.
For C=CC[n+]1c(-c2ccccc2)csc1NC(C)(C)C the results were Sm TGR inh -6%, Cycloheximide cs -2, Shiga inhibitor -6, Pf growth 48h 10µM* and Pf growth 96h 15µM*.
`O=C(OCc1ccccc1)/C(=C/c1cccc(Br)c1)NC(=O)c1ccco1` gave NS1 function inh -20%, Sm TGR inh -8%, Cycloheximide cs -3, Shiga inhibitor -7, Pf growth 48h inconclusive and Pf growth 96h 1%.
`CCC(Oc1ccccc1)C(=O)Nc1ccccn1` (stereo unspecified) gave NS1 function inh 2%, Sm TGR inh 3%, Cycloheximide cs 26*, Shiga inhibitor 22, Pf growth 48h 31% and Pf growth 96h -3%[5.75 µM].
For CCn1nnc(-c2ccccc2NS(=O)(=O)c2ccc(S(=O)(=O)N(C)C3CCCCC3)cc2)n1 the results were NS1 function inh 20%, Sm TGR inh 0%, Cycloheximide cs 0, Shiga inhibitor -14 and Pf growth 96h inconclusive.
For O=C(CSc1cccc2cccnc12)Nc1cc(C(=O)O)cc(C(=O)O)c1 the results were NS1 function inh 8%, Sm TGR inh -21%, Cycloheximide cs -2, Shiga inhibitor -5, Pf growth 48h -1% and Pf growth 96h inconclusive.
For CC(C)(C)NC(=O)Cn1c(SCC(N)=O)nc2ccccc21 the results were NS1 function inh 2%, Sm TGR inh -1%, Cycloheximide cs -4, Shiga inhibitor -16, Pf growth 48h -4% and Pf growth 96h -17%.
For O=C1N=C(N2CCOCC2)S/C1=C\c1cccs1 the results were NS1 function inh -5%, Sm TGR inh -7%, Cycloheximide cs 22*, Shiga inhibitor 39*, Pf growth 48h inconclusive and Pf growth 96h 1%.
COc1cc(-c2nnc(SCC(=O)N3CCCc4ccccc43)o2)cc(OC)c1OC was read as Sm TGR inh 6%.
Screening CC(C)NC(=O)/C(=C/c1ccco1)c1ccccc1 returned NS1 function inh 1%, Sm TGR inh inconclusive, Cycloheximide cs -2, Shiga inhibitor -19, Pf growth 48h 31% and Pf growth 96h inconclusive.
For CC(=O)Nc1cccc(-c2csc(Nc3ncccn3)n2)c1 the results were NS1 function inh 8%, Sm TGR inh 1%, Cycloheximide cs 43*, Shiga inhibitor 91*, Pf growth 48h 252% and Pf growth 96h 24%.
`CCOc1ccc(C(CCc2ccccc2)NC(=O)c2ccccc2F)cc1OCC` (stereo unspecified) gave NS1 function inh -7%, Sm TGR inh -17%, Cycloheximide cs -2, Shiga inhibitor -4 and Pf growth 96h 1.5µM*.
Screening CCOC(=O)Cc1csc(NC(=O)c2cc(C)cc(C)c2)n1 returned NS1 function inh -5%, Cycloheximide cs -2, Shiga inhibitor 19, Pf growth 48h 5% and Pf growth 96h inconclusive.
CC(C)(C)NC[C@@H](O)COc1ccccc1C1CCCC1 was read as Pf growth 48h 2.9µM* and Pf growth 96h 2.3µM*.
For CCSc1ccc(C(=O)Nc2ccc(-c3nc4ccc(C)cc4s3)cc2)cc1 the results were Sm TGR inh 35%.
For Cc1ccc(/C=C(\C#N)C(=O)NCC2CCCO2)o1 (stereo unspecified) the results were NS1 function inh 3%, Sm TGR inh -12%, Cycloheximide cs 1, Shiga inhibitor 30, Pf growth 48h 48% and Pf growth 96h 1%.
CCCCC(=O)N1CCN(c2nc3c(C)c(C)ccc3s2)CC1 was read as Sm TGR inh 7%.
`O=C(C1CCN(c2nnc(N3CCCC3=O)s2)CC1)N1CCN(Cc2ccc3c(c2)OCO3)CC1` gave NS1 function inh -9%, Sm TGR inh -6%, Cycloheximide cs -2, Shiga inhibitor 3, Pf growth 48h inconclusive and Pf growth 96h inconclusive.
CC(=O)c1cnc2c(-c3ccc(Cl)cc3)cnn2c1C was read as NS1 function inh 2%, Sm TGR inh 4%, Cycloheximide cs 14, Shiga inhibitor 40*, Pf growth 48h 268% and Pf growth 96h 2%.
For C#CCNC(=O)c1cc2sccc2n1C the results were NS1 function inh -4%, Sm TGR inh -8%, Cycloheximide cs 13, Shiga inhibitor -18, Pf growth 48h 0% and Pf growth 96h 36%.
For CCCn1c(=O)c2c(nc3n2CCS3)n(C)c1=O the results were Sm TGR inh 5%, Cycloheximide cs -8, Shiga inhibitor 8, Pf growth 48h inconclusive and Pf growth 96h inconclusive.
CN(C)S(=O)(=O)c1ccc(NCC2COc3ccccc3O2)c([N+](=O)[O-])c1 (stereo unspecified) was read as NS1 function inh 24%, Sm TGR inh -8%, Cycloheximide cs 27*, Shiga inhibitor 49, Pf growth 48h -9% and Pf growth 96h 13µM*.
